Screening data as filed in PubChem BioAssay.
The list is not random: actives were taken first. Their share in the collection is about 3.5%.
mHTT CaM bind: inhibitors of human mutant huntingtin-calmodulin interaction. P42858. AlphaScreen His-mHTT/GST-CaM binding, luminescence. inhibition, % at 15 µM. 190,000 compounds, 3.6% hits. AID 1671202;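 note: 0% = both proteins with DMSO and 100% = one protein alone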
Pf apPOL block: Pf-apPOL DNA polymerase inhibition; Recombinant Pf-apPOL, molecular beacon fluorescence, 1.5 h; inhibition, % at 10 µM; 210,000 compounds, 0.25% hits; AID 1794808
An asterisk follows results filed as active; i = inactive; x = not tested or not shown; ! = a repeat was not active. Cut-off read from the data, not from the text of the source: active = inhibition above about 50%; inactive = the rest.

SMILES	mHTT CaM bind	Pf apPOL block
O=C1OC(c2ccc(Oc3ccccc3)cc2)=C/C1=C\c1ccco1	78.0*	3.3
CCn1c(N2CCC(C(=O)Nc3ccc(F)cc3)CC2)cc(=O)n(C)c1=O	27.5	-5.8
N#Cc1ccc(NC(=O)c2cc3n(n2)C(C(F)(F)F)CC(c2ccccc2)N3)cc1 (centres undefined)	-5.0	-8.7
Cc1ccc(C2CC(C(F)(F)F)n3ncc(C(=O)Nc4cccc(Cl)c4)c3N2)cc1 (centres undefined)	10.0	0.5
CC1CCN(CC(=O)N2N=C(c3ccccc3Cl)CC2c2cccn2C)CC1 (centres undefined)	83.6*	-3.1
CCOc1cc(/C=C2\C(=O)NN(c3ccc(Br)cc3)C2=O)cc(Cl)c1O	35.0	0.8
CNCC(O)Cn1c2ccccc2c2ccccc21 (centres undefined)	13.4	4.0
O=S(=O)(Nc1ccc(F)cc1)c1cccnc1Nc1cccc(Cl)c1	93.3*	5.9
O=C1OC(c2cccc(Br)c2)=N/C1=C\c1coc2ccccc2c1=O	0.0	-0.8
CC(=O)c1ccc(N2CCN(C/C=C/c3ccccc3[N+](=O)[O-])CC2)cc1	23.5	-0.7
CCOC(=O)N1CCC2(CC1)N=C(c1ccccc1)CC(c1cc(Cl)ccc1O)N2 (centres undefined)	34.8	-2.7
COc1ccc(Cl)cc1NC(=O)N1CCC2(CC1)Nc1cc(F)ccc1-n1cccc12	54.5*	-2.1
COc1ccc(OC)c(NC(=O)c2cc(S(=O)(=O)NCCc3ccccc3)ccc2F)c1	80.0*	0.4
CCCCOc1ccc(C(=O)Nc2ccc(N3CCCC3=O)cc2)cc1	88.3*	2.7
Cc1cccc2nnc(N3CCN(C(=O)c4ccc(Br)cc4)CC3)n12	7.8	2.6
Cn1cc(C2=CCN(S(=O)(=O)c3ccccc3)CC2)c2cccnc21	21.7	-5.1
CC1=CC(=O)C(C(C)C)=C/C1=N\OC(=O)c1cccc(Br)c1	i	-4.2
CC(=O)c1ccc(S(=O)(=O)N2CCCC(C)(C(=O)NCc3ccc(F)cc3)C2)cc1 (centres undefined)	6.3	1.7
COc1ccc(NC(=O)c2c(NC(=O)CNCc3ccco3)sc3c2CCC3)cc1	10.8	-1.8
Cc1ccc(/C=C2/C(=N)N3C(SCC(C)C)=NSC3=NC2=O)o1	-3.0	-17.1
Clc1ccc2c(c1)C1CC(c3cccnc3)=NN1C1(CCCCC1)O2 (centres undefined)	51.0*	-23.2
COc1cc(C)c(C)cc1S(=O)(=O)NCCc1csc(-c2ccc(F)cc2)n1	52.7*	-8.9
COc1ccc(OC)c2sc(N(CCCn3ccnc3)C(=O)Cc3ccccc3)nc12	67.7*	-8.5
COc1ccc(Cl)cc1NC(=O)C1CC(=O)N(CCc2c[nH]c3ccc(C)cc23)C1 (centres undefined)	75.1*	-0.1
Cn1c(=O)c2c(n3c(SCC(N)=O)nnc13)-c1ccccc1CC21CCCCC1	26.0	-12.1
SMILES	mHTT CaM bind	Pf apPOL block
CSc1nc(NC=C(C#N)C(=O)C2CC2)nc(C2CC2)n1	x	-8.0
Cc1ccc(-n2cc(-c3ccc4c(c3)OCO4)[nH]c2=O)cc1	70.0*	1.0
COc1ccc(N(C)C(=O)c2coc(=O)c3ccccc23)c(OC)c1	4.0	0.4
COCCN=C1Nc2ccccc2NC12CCCN(C(=O)Cc1cccc(C)c1)C2 (centres undefined)	52.0*	-4.2
CCOc1ccc2nc(NC(=O)c3cn(CC)c4nc(C)ccc4c3=O)sc2c1	-3.0	-13.6
Cc1ccc(CNC(=O)c2nc(-c3ccncc3)cs2)cc1	14.3	-6.4
COc1ccc(Nc2nccc(C3CCCN(C(=O)c4ccc(C#N)cc4)C3)n2)cc1 (centres undefined)	12.3	-4.6
Cc1cccc(N2CCN(C(=O)c3ccc4nc(-c5ccco5)c(-c5ccco5)nc4c3)CC2)c1C	78.0*	-0.3
O=C(CCSc1ccc(Cl)cc1)N1CCN(c2ccc(F)cc2)CC1	15.2	-6.3
CCn1c(N2CCC(C(=O)N3CCN(c4ccccn4)CC3)CC2)cc(=O)n(C)c1=O	53.1*	-1.1
Cc1ccc(NC(=O)C(=O)NCC2(O)CCOCC2)cc1N1CCCC1=O	-17.2	-7.2
COc1ccc(OC)c(-c2cc(C(=O)NC3CCCCC3N3C(=O)CSC3=O)[nH]n2)c1 (centres undefined)	22.3	-3.0
Cc1onc(-c2c(Cl)cccc2Cl)c1C(=O)On1c(-c2ccccc2)nc2ccccc2c1=O	x	-2.9
COc1ccc(S(=O)(=O)N2CCC(C(=O)Nc3ccc(F)c(Cl)c3)CC2)cc1OC	4.3	-8.8
COc1ccc(NC(=O)NC(c2ccccc2)c2ccccc2)cc1OC	61.9*	-4.8
Cc1cc(=O)[nH]c(-c2ccccc2)n1	x	-2.5
COc1cc(/C=C2\C(=O)NN(c3ccc(C)c(Cl)c3)C2=O)ccc1OCc1ccccc1	1.0	2.2
Cc1ccc(CCNC(=O)CN2N=C(c3ccc(Cl)cc3)CCC2=O)cc1	65.0*	-13.0
O=C(CSc1ccccn1)Nc1ccc(Br)cc1	-12.0	3.1
CCOc1ccccc1NC(=O)c1c(NCc2cccnc2)sc2c1CCCCC2	80.0*	-17.4
Cn1nc(-c2ccccc2)cc1NC(=O)c1nccnc1C(=O)O	x	0.7
NS(=O)(=O)c1ccc(-c2ccc(C=O)o2)cc1	-2.8	-7.5
CN1c2ccccc2C(=O)NC12CCN(C(=O)c1cccc(F)c1)CC2	-4.8	-1.9
Cc1cccc[n+]1C1C(c2ccc([N+](=O)[O-])cc2)C(C#N)=C(C(C#N)C#N)NC1(O)C1CC1 (centres undefined)	1.0	-0.6
O=C1OC(c2ccc(Cl)cc2)=N/C1=C\N1CCOCC1	1.0	23.5
SMILES	mHTT CaM bind	Pf apPOL block
COCCn1cc2c3c(cccc31)CN(C(=O)Nc1cc(F)cc(F)c1)CC2	1.9	-0.5
COc1ccc(NC(=O)CC2CCC2)cc1	-6.1	5.2
O=C1CC(c2ccccc2)Sc2nc(C34CC5CC(CC(C5)C3)C4)nn21 (centres undefined)	2.0	-1.9
CN(C)C(=O)c1cc2c(s1)CCC(C(=O)NC1CCCC1)C2 (centres undefined)	-8.5	0.3
COc1c(Cl)cnn(-c2ccccc2)c1=O	-1.5	-4.2
CC(=O)Nc1ccc(N2C(=O)CC(NCCc3ccccn3)C2=O)cc1 (centres undefined)	54.0*	-14.9
COc1cc(/C=C(\C#N)c2nc3ccc(C)cc3[nH]2)cc(OC)c1O	58.0*	-3.8
Cc1ccc(C2CC(=O)N(C)c3c2c(C)nn3-c2nc(C)cc(C)n2)cc1 (centres undefined)	1.9	-0.2
Cc1cccc(NC2CC(=O)N(c3ccc(F)cc3)C2=O)c1 (centres undefined)	-7.6	-1.7
CCCCC(=O)N1CCc2c(c(C(=O)NCc3ccccc3)nn2C)C1	0.2	-9.2
COc1ccc(CCCC(=O)Nc2ccc(I)cc2C)cc1	-3.8	93.0*
CCn1c(N2CCC(C(=O)Nc3cccc(OC)c3)CC2)cc(=O)n(C)c1=O	44.1	-0.5
CC1=NN(c2nc(-c3ccccc3)cs2)C(=O)/C1=C/c1ccco1	76.0*	8.7
Cn1nc(C(=O)NCc2ccc(Cl)cc2)c2c1CCN(C(=O)Cc1ccccc1)C2	94.8*	2.5
Cc1cc(N2C(=O)CSC2c2ccccc2[N+](=O)[O-])ccc1Br (centres undefined)	40.0	-2.8
O=C(COc1ccc(Cl)cc1)NCCSc1c[nH]c2ccccc12	17.0	-6.5
Cc1ccc2nc(/C(C#N)=C/c3cccc(Br)c3)[nH]c2c1	-21.2	-1.6
COc1ccc(-c2cc(-c3ccc(OC)cc3)nc(NS(=O)(=O)c3ccc(NC(C)=O)cc3)n2)cc1	x	-6.7
O=C(Nc1cccc(F)c1)c1cnc(-c2ccc(F)cc2)nc1-c1ccncc1	2.8	64.2*
O=C(Nc1ccc(Cl)c(Cl)c1)c1ccc(F)c(S(=O)(=O)NCc2cccs2)c1	81.0*	4.9
